Source: PubChem BioAssay (National Center for Advancing Translational Sciences (NCATS))
The sample as a whole holds a higher share of hits than the screen did.
FBPA Giardia inh – blocks Giardia fructose-bisphosphate aldolase activity | purified Giardia FBPA | A8B2U2 | 290,000 tested, 0.71% active | Potency, µM (doses to about 59.6 µM), without a hit: top-dose activity, negative = inhibition, most hits filed as inhibitors; further: potency means the concentration at half of the fitted maximal effect; on the % scale 0 is the no-effect control and ±100 the full control effect; nearly all actives have a fitted effect of over 55% in size
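Giardia FBPA (40 nM reagent) was preincubated 10 min at RT with compound (up to 57.5 uM final), then substrate plus GAPDH/TPI/NAD/arsenate coupling system with diaphorase/resazurin was added; resorufin fluorescence (525/598 nm) was read after 20 min.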
Shiga inhibitor – blocks Shiga toxin action in Vero cells | Vero cells, Shiga toxin protein synthesis inhibition reporter | 290,000 tested, 9.2% active | inhibition, % at 38.7 µM; in the data active means inhibition mostly above about 28%, no sharp cut-off; inactive means mostly below about 43%; further: 0% is about no effect
LmPK inh – LmPK (Leishmania mexicana) enzyme inhibition. purified LmPK, Kinase-Glo ATP luminescence, 1 h. Potency, µM (highest dose often 57.5 µM), for inactives: at the top dose activity change, negative = inhibition, usual class: inhibitors. 290,000 tested, 0.37% active. AID 1721; further: potency means the concentration at half of the fitted maximal effect; on the % scale 0 is the no-effect control and ±100 the full control effect
Target sequence (Q27686 whole entry, looked up): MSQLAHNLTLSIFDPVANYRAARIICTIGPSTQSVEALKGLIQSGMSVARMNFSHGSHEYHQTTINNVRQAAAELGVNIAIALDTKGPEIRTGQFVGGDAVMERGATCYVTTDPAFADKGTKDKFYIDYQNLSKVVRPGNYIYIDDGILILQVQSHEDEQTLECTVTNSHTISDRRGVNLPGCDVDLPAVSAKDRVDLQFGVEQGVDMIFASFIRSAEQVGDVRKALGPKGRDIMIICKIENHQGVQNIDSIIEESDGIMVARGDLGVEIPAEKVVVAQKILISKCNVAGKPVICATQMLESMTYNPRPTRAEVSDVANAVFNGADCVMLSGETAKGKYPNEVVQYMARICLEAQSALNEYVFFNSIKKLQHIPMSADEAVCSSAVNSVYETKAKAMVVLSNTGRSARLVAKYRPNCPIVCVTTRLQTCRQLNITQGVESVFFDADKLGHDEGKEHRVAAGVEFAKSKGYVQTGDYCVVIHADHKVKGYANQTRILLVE
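Screened at intermediate enzyme activity to detect both inhibitors and activators: LmPK at 0.1 nM, with a 0.5 nM enzyme column as activation reference. PEP 0.5 mM, ADP 0.1 mM; ATP detected by luminescence after 1 h.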
RE007 growth inh – less growth of the S. pombe RE007 Vpr strain; S. pombe RE007 Vpr strain, BacTiter-Glo ATP luminescence, 24 h; Potency, µM (titrated, usually from 92.2 µM), for the others: top-dose activity change, negative = less growth, hits mostly inhibitors; 360,000 tested, 0.21% active; AID 651644; active means well fitted falling curve with a large enough effect; inconclusive means small, poorly fitted or top-dose-only effect; inactive means no such curve, though single readings can be large or run the other way; further: potency means the concentration at half of the fitted maximal effect; on the % scale 0 is the no-effect control and ±100 the full control effect; nearly all actives have a fitted effect of over 50% in size
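Fission yeast strain RE007, carrying one chromosomally integrated HIV-1 vpr copy, was seeded at OD 0.01 in PMG+AL medium with 23 nL pinned compound. After 24 h at 30 °C and 99% humidity, viability was read by BacTiter-Glo luminescence.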
Cycloheximide cs – affects cycloheximide protein synthesis inhibition readout, counter-screen | cell reporter, cycloheximide protein synthesis inhibition counterscreen | max response, % | 300,000 tested, 12% active; in the data active means max response mostly above about 13%, no sharp cut-off; inactive means mostly below about 14%; further: read at 38.3 µM for the half of the compounds with a filed dose; 0% is about no effect
TbPYK inhibitor – inhibitors of Trypanosoma brucei pyruvate kinase; Q57TT1; TbPYK enzyme, Kinase-Glo Plus ATP luminescence, 45 min; Potency, µM (series often up to 76.8 µM), without a hit: at the highest dose activity, negative = inhibition, actives largely listed as inhibitors; 410,000 tested, 0.12% active; further: potency means the concentration at half of the fitted maximal effect; on the % scale 0 is the no-effect control and ±100 the full control effect; nearly all actives have a fitted effect of over 50% in size
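ADP (130 uM final) triggers the TbPYK reaction after compound addition; incubation is 45 min at room temperature. Kinase-Glo Plus is then added and luminescence imaged. Normalized data are fitted to concentration-effect curves.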
* marks the source's active call; other numbers are inactive results; ? = inconclusive; nt = no result given; ! = not active in a repeat; [ ] = another dose, or the depositor's remark. Unless noted, the call rests on the fitted dose curve; in most records, active means well fitted curve in the direction sought with a large enough effect; inconclusive means small, poorly fitted or top-dose-only effect, or another doubt; inactive means no such curve, though single readings can be large; an effect the other way counts as inactive or inconclusive.

SMILES	FBPA Giardia inh	Shiga inhibitor	LmPK inh	RE007 growth inh	Cycloheximide cs	TbPYK inhibitor
C/C(=N\Nc1ccc(F)cc1F)c1ccccc1O	-5%	79*	-5%	40%	28*	-3%
COc1ccc(-c2csc(N(C)C(=O)c3cccs3)n2)cc1	-3%	33*	8%	-12%	22*	3%
O=C(Cn1nnc2ccccc21)NNC(=O)c1ccccc1	6%	4	-15%	-2%	-1	-5%
Cc1ccc(C)c(N2CCN(C(=O)c3cc4c(=O)n(Cc5ccccc5)ccc4nc3C)CC2)c1	nt	nt	nt	nt	nt	0%
CCC(Sc1nncn1C)C(=O)Nc1nnc(-c2ccccc2Cl)s1 (centres undefined)	-4%	27	2%	-3%	17*	-1%
O=C(Nc1ccc(S(=O)(=O)NCc2ccco2)cc1)c1ccc(F)cc1	-1%	46*	0%	0%	28*	0%
Cc1cc(C(=O)CSc2nncs2)c(C)n1-c1c(C)n(C)n(-c2ccccc2)c1=O	0%	-11	-2%	6%	3	17%
CCCCCCC(=O)N(O)C1CC(=O)N(c2ccc(C)cc2)C1=O (centres undefined)	-7%	9	-1%	0%[3.69 µM]	13	nt
Cc1cccc2[nH]c(SCC(=O)N3CCOCC3)nc12	0%	109*	-1%	2%	21	-9%
Cc1cc(N2CCN(C)CC2)nc2ccc(NC(=O)c3ccc4c(c3)OCO4)cc12	-10%	38	0%	3%	20*	-1%
COc1cccc(N2CCN(C(=O)c3cccn3-c3nnc(N4CCCCC4)s3)CC2)c1	nt	nt	nt	nt	nt	-5%[15.4 µM]
CCOc1ccc(NC(=O)c2ccco2)cc1	0%	47*	-29%	-10%	30*	6%
COc1ccc(C2=Nc3ccccc3N(CC(=O)Nc3cccc(C(C)=O)c3)C(=O)C2)cc1	nt	nt	nt	nt	nt	4%
CC(C)c1cc(C(=O)NCc2ccco2)no1	5%	66*	3%	-2%	42*	-10%
N#Cc1nc(-c2ccc(F)cc2)oc1NCCCn1ccnc1	8%	42*	-1%	nt	39*	nt
Cc1cc(=O)oc(C)c1C(=O)Nc1cccc(F)c1	0%	-6	-1%	-13%	-3	2%
CSc1cccc(NC(=O)/C=C/c2ccco2)c1	-13%	110*	2%	-25%	55*	-13%
Nc1nc(-c2cccnc2)nn1C(=O)c1ccc(Cl)cc1	5%	16	3%	-2%	-1	4%
Cc1ccc(-c2cn(-c3ccccc3F)c(=S)[nH]2)cc1	10%	68*	-8%	7%	42*	?
CCc1ccc(NS(=O)(=O)c2ccc3[nH]cc(C(=O)NCc4ccc(C)cc4)c(=O)c3c2)cc1	nt	nt	nt	nt	nt	-3%
COc1cc2c(cc1NC(=O)CSc1nccn1C)oc1ccccc12	-13%	68*	3%	-26%	43*	1%
O=C(O)CCn1c2ccccc2c2nc3ccccc3nc21	18%	58*	2%	6%	19*	-5%
CCCCN(Cc1ccccc1)c1ncnc2nc[nH]c12	4%	31*	-4%	12%	36*	2%
COc1cccc(C(=O)Nc2cccc(C(=O)OCc3cc(=O)n4nc(C5CC5)sc4n3)c2)c1	nt	nt	nt	nt	nt	3%
COc1ccc(NC(=O)c2noc3c2CCCC3)cc1Cl	nt	nt	nt	nt	nt	-1%
SMILES	FBPA Giardia inh	Shiga inhibitor	LmPK inh	RE007 growth inh	Cycloheximide cs	TbPYK inhibitor
O=C(COc1ccc(F)cc1Br)N1CCc2ccccc21	-6%	47*	1%	-9%	42*	-1%
CC(=O)NC(C)C(=O)OCC(=O)c1ccc(-c2ccccc2)cc1 (centres undefined)	3%	49*	2%	2%	16*	-2%
CCOc1ccccc1NC(=O)N1CC(C)Oc2ccc(Cl)cc21 (centres undefined)	nt	nt	nt	nt	nt	2%
CS(=O)(=O)c1ccc2sc(NC(=O)c3cc4ccccc4o3)nc2c1	-1%	3	1%	-16%	-2	7%
CCn1nc(C)c(CNC(=O)c2cc(COc3cncc(Cl)c3)on2)c1C	1%	-12	0%	12%	11	-10%
COc1cc(OC)cc(C(=O)NC(=S)Nc2ccc(NC(=O)c3ccco3)cc2)c1	-9%	1	-2%	15%	-1	-11%
COc1ccc(O)c(-c2cc(-c3ccccc3[N+](=O)[O-])[nH]n2)c1	-3%	-3	1%	19%	25*	-9%
O=C(NCc1ccccc1)c1ccc(-c2ccccc2C(F)(F)F)o1	-6%[89.2 µM]	11	1%	-10%	37*!	1%
CCc1ccc(-c2nc(CS(=O)CC(=O)NCCCN3CCC(C)CC3)c(C)o2)cc1 (centres undefined)	-3%	19	-4%	-4%	19*	3%
CCOc1cc(CNC(=O)c2ccc3nc(C(C)C)oc3c2)cc(OCC)c1OCC	nt	nt	nt	nt	nt	0%
O=C(CN1CCN(Cc2ccccc2)CC1)N/N=C/C=C/c1ccccc1[N+](=O)[O-]	4%	-6	3%	-3%	8	-7%
COC(=O)c1c(NC(=O)C2CCC2)sc(C(=O)N(C)C)c1C	0%	-7	3%	-6%	-1	1%
Cc1ccc(-c2cc(C(=O)N3CCCC3)c3ccccc3n2)s1	nt	52*	-6%	-8%	20*	4%
CCc1ccc2oc(-c3ccc(C)c(NC(=O)Cc4ccccc4)c3)nc2c1	nt	nt	nt	nt	nt	5%
Cc1ccc(Cl)cc1N1CCN(C(=O)C2CCN(S(=O)(=O)c3c(C)noc3/C=C/c3ccccc3F)CC2)CC1	nt	nt	nt	nt	nt	0%
Cc1cc(Cl)ccc1NC(=S)NCCc1ccc(Cl)cc1	5%	52	-1%	?	9.5*	2%
Cc1ccccc1C(=O)Nc1ccc(C(=O)N/N=C/c2ccccn2)cc1	5%	-8	-9%	8%	-1	2%
COc1cc(C=C2C(=O)NC(=O)NC2=O)ccc1OS(=O)(=O)c1ccccc1[N+](=O)[O-]	-26%	57*	9%	-17%	21	-26%
COc1ccc(Nc2n[nH]c(C)c2[N+](=O)[O-])cc1	0%	100*	-1%	-6%	32*	9%
Fc1cccc2sc(N3CCCC3)nc12	8%	89*	-20%	6%	43*	-6%
COc1ccc(NC(=O)N2CC[C@@]3(CCCN(C(=O)c4cccn4C)C3)C2)cc1	0%	nt	nt	nt	nt	-6%
CCN1C/C(=C/c2sccc2C)c2nc3ccccc3c(C(=O)O)c2C1	5%	-11	0%	-4%	11	-8%
CC(/C=C/c1ccco1)=N/NC(=O)OC(C)(C)C	-15%	52	1%	11%	23*	-14%
Cc1ccnc2ccc(-c3nc4ccccc4o3)cc12	-11%	55*	-10%	-27%	21*	-13%
COc1cccc(CNC(=O)Cn2ccc3cc(S(=O)(=O)N4CCCCCC4)ccc32)c1	11%	-4	10%	0%	-2	0%
COC(=O)C1(Cc2ccc3c(c2)CCC3)Cc2ccc3c(c2C1=O)CCC3 (centres undefined)	nt	nt	nt	12%	nt	3%
